Rows were chosen to be rich in hits. Some 0.3% of all compounds tested hit in one or more screens of this group.
NPYLR7 ag = activates Aedes aegypti NPYLR7 receptor | HEK293T NPYLR7/Galpha15, GCaMP6s calcium fluorescence | activation, % at 10 µM | 270,000 tested, 0.15% active; in the data active = activation above about 40%
hcGAS lum = blocks human cGAS activity | recombinant h-cGAS, ATP depletion, Kinase-Glo luminescence | AID 1259398 | inhibition, % at 12.5 µM | Q8N884 | 290,000 tested, 0.081% active
Target sequence (Q8N884 whole entry, looked up): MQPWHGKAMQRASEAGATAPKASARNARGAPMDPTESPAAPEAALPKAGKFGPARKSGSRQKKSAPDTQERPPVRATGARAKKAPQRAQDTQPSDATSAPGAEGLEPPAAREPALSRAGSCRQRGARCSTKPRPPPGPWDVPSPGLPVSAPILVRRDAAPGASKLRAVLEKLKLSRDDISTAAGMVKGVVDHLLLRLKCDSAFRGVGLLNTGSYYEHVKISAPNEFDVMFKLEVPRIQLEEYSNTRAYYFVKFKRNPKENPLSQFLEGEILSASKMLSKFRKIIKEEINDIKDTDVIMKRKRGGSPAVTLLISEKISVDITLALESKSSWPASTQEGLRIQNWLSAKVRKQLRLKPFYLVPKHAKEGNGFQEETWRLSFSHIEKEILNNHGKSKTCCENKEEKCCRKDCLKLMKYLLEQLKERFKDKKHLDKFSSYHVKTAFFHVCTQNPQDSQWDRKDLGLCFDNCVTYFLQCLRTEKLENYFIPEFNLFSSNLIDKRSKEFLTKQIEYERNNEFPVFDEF
mcGAS inh = blocks mouse cGAS activity | Q8C6L5 | recombinant cGAS, Kinase-Glo ATP depletion luminescence | inhibition, % at 12.5 µM | 160,000 tested, 0.15% active | AID 1259399
Large screens that a line does not name were inactive; ! = not confirmed by another sample. Cut-off read from the data, not from the text of the source, unless noted: active = inhibition above about 40%; inactive = the rest.

Cc1cc(C=C2Sc3ccccc3N2C)cc(C)[n+]1-c1ccccc1	NPYLR7 ag 76 (no result: mcGAS inh)
CC(=O)C1=C(C)Nc2ncnn2C1c1ccco1 (configuration not stated)	none (no result: mcGAS inh)
C=c1c(C#N)c2[nH]c(N)c(C#N)c(C)c-2/c1=C\c1ccc(C(=O)OC)cc1	none
CC(C)N=C(N)N=C(N)Nc1ccc(Cl)cc1	none (no result: mcGAS inh)
NC(=S)N/N=c1\oc2cc(O)ccc2cc1-c1nc2ccccc2[nH]1	NPYLR7 ag 67 (no result: mcGAS inh)
Cc1cc(OCC(=O)NNC(=O)CCOc2ccccc2)ccc1Cl	none (no result: mcGAS inh)
C#Cc1cccc(NCc2ccccc2)c1	none (no result: mcGAS inh)
CCOC(=O)CSc1nnc(C(C)C)c2cnn(-c3ccc(F)cc3)c12	none
O=c1c(N=Nc2ccccc2Cl)c(-c2ccccc2)[nH]n1-c1nc(-c2ccccc2)cs1	none
O=C(Oc1coc(CSc2ncccn2)cc1=O)c1ccc(-c2ccccc2)cc1	none
CN(CC1COc2ccccc2O1)C(=O)CN1C(=O)c2ccccc2S1(=O)=O (configuration not stated)	none (no result: mcGAS inh)
CCOc1ccc(NC(=O)c2cc(C)c(C)c(S(N)(=O)=O)c2)cc1OC	none (no result: NPYLR7 ag, mcGAS inh)
O=C(CCl)N1CCN(c2ccc(O)cc2)CC1	none
O=c1oc(/C=C/c2ccco2)nc2ccc(Br)cc12	mcGAS inh 45
O=C(/C=C/c1ccccc1)NC1CCN(c2ccccc2C(=O)N2CCN(C3CCCC3)CC2)CC1	none (no result: mcGAS inh)
O=C(NCCC1=CCCCC1)c1cncn1-c1ccc(-c2ccc(F)c(F)c2)cc1	none
CSC(C)C(=O)Nc1ccc(I)cc1 (configuration not stated)	none
CC(C)NC[C@H](O)c1ccc(O)c(O)c1	NPYLR7 ag 85!
N=C1/C(=C/c2cccs2)C(=O)N=C2SC(Cc3ccccc3)=NN12	none (no result: mcGAS inh)
CC(NC(=O)c1ccc(=O)[nH]c1)c1ccc(F)cc1F (configuration not stated)	none (no result: mcGAS inh)
C[n+]1ccc(C=CC(=O)c2ccc3c4c(cccc24)CC3)cc1	none
CCN1c2ccccc2Sc2cc(C=O)ccc21	none (no result: mcGAS inh)
Cc1cccc(CN2CCN(c3ccc(Cl)cc3)C(=O)C2C)c1 (configuration not stated)	mcGAS inh 74
Cc1cc(=S)n2c([nH]c3ccccc32)c1C#N	hcGAS lum 41 (no result: mcGAS inh)
O=C1CCCCCN1CP(=O)(O)CN1CCCCC1	none (no result: NPYLR7 ag)
CCCCC(=O)Nc1cc([N+](=O)[O-])ccc1OC	none (no result: mcGAS inh)
O=C1NC(=NC2CCCC2)SC1=Cc1cc([N+](=O)[O-])ccc1N1CCCC1	none (no result: mcGAS inh)
Cc1cc2c(C(C)C)c(O)c(O)c(C=O)c2c(O)c1-c1c(C)cc2c(C(C)C)c(O)c(O)c(C=O)c2c1O	mcGAS inh 48!
COc1ccc(CC2(CO)CCN(c3cnc4ccccc4n3)CC2)cc1	none (no result: mcGAS inh)
C#CCN1C(=O)SC(=Cc2ccc(N3CCCCC3)o2)C1=O	NPYLR7 ag 122
CN(C)S(=O)(=O)c1cc(NC(=S)NC2CC3CCC2C3)ccc1Cl (configuration not stated)	none (no result: mcGAS inh)
O=c1[nH]cnc2c1C(c1cccc([N+](=O)[O-])c1)c1c(nc[nH]c1=O)O2	none
CC(C)NCC(O)c1cc(O)cc(O)c1 (configuration not stated)	none
Cc1cc(C)c2c(c1)OC/C(=C\c1csnn1)C2=O	mcGAS inh 45
Cc1cc(O)c(CN2CCN(C)CC2)c2c1C(=O)/C(=C/c1cc3ccccc3o1)O2	none
Cc1cc(=O)n2[nH]cc(-c3ccccc3Cl)c2n1	hcGAS lum 45.5
CCCCn1c(O)c(C=C2C=Nc3ccccc32)c(=O)[nH]c1=O	none
O=c1c2ccc(-c3cccnc3)nc2[nH]n1-c1ccccc1	none (no result: mcGAS inh)
COc1cccc(CN(Cc2nc(C(=O)N3CCCCC3)co2)C(C)C)c1	none
CC(C)Cn1c(N)c(C(=O)CSc2nccn2C)c(=O)n(C)c1=O	none
Cn1c(C(C#N)=Cc2ccc([N+](=O)[O-])s2)nc2ccccc21	none (no result: mcGAS inh)
NC(=O)n1c(O)c(C(=O)c2cccs2)c2cc(Cl)ccc21	hcGAS lum 67 (no result: mcGAS inh)
CCC(CO)[n+]1c(C)cc(C=C2Sc3ccccc3N2Cc2ccccc2)cc1C (configuration not stated)	NPYLR7 ag 150 (no result: mcGAS inh)
Clc1ccc2c(-n3ccnc3)ccnc2c1	hcGAS lum 57 (no result: mcGAS inh)
NC(=NC1C2CC3CC(C2)CC1C3)Nc1ccc(I)cc1 (configuration not stated)	NPYLR7 ag 43.1 (no result: mcGAS inh)
O=C(C1=NN(c2ccccc2)C2C(=O)N(c3ccccc3)C(=O)C12)c1ccccc1 (configuration not stated)	NPYLR7 ag 64.5
COC(=O)C(Nc1cc(Cl)ncn1)C(C)C (configuration not stated)	none
COc1ccc(-c2cc3ccc4c(c3oc2=O)CN(Cc2cccnc2)CO4)c(OC)c1	none
O=C1c2ccccc2-c2nn(CN3CCN(c4ccccc4)CC3)c3cccc1c23	NPYLR7 ag 88
S=c1n(CN2CCCC2c2ccccc2)cc2ccccn12 (configuration not stated)	hcGAS lum 55 (no result: mcGAS inh)
CC(C)c1ccc(/C=C2\Oc3c(ccc4c3CN(C3CCS(=O)(=O)C3)CO4)C2=O)cc1 (configuration not stated)	none
CCc1nnc(NC(=O)c2cc(C)no2)s1	mcGAS inh 46
O=C(NC1CSc2c1nc1ccccc1c2C(=O)O)c1ccccc1 (configuration not stated)	hcGAS lum 41 (no result: mcGAS inh)
O=C(NC1CCC(NC(=O)[C@H]2CCCN2S(=O)(=O)c2ccc([N+](=O)[O-])cc2)CC1)c1ccccc1 (some centres not stated)	none
O=C(CCn1c(Cc2c(Cl)cccc2Cl)nc2ccccc21)NCCN1CCCC1	hcGAS lum 46 (no result: NPYLR7 ag)
CCOc1cc2c(C#N)c(N(CC(C)C)CC(C)C)nc(N)c2c(N)n1	none (no result: mcGAS inh)
COc1cccc2c1C(=O)c1c(O)c3c(c(O)c1C2=O)C[C@@](O)(C(C)=O)C[C@@H]3OC1CC(N)C(O)C(C)O1 (some centres not stated)	hcGAS lum 61 (no result: mcGAS inh)
COc1ccc(CCN2COc3ccc4c(c3C2)O/C(=C\c2cccnc2)C4=O)cc1	NPYLR7 ag 46.0
O=C(CSc1nc(Cl)cc(N2CCCCC2)n1)NCCC(c1ccccc1)c1ccccc1	none
COc1ccc2cc(C(C)C(=O)NNC(=O)C(C)Oc3ccc(F)cc3)ccc2c1 (configuration not stated)	none
OC1CCN(c2ccnc(NCc3nccn3Cc3ccccc3)n2)CC1	none (no result: mcGAS inh)
N#Cc1c(C(F)(F)F)cc(=O)n2c1[nH]c1ccccc12	hcGAS lum 46 (no result: mcGAS inh)
CCOC(=O)c1ccc(NC(=O)N(CC(=O)N(Cc2ccc3c(c2)OCO3)Cc2ccc(C)o2)CC(C)C)cc1	none
Cc1cc(C)cc(-c2nc3cc(C)ccn3c2NC(=O)CCl)c1	mcGAS inh 42
COC(=O)Cc1ccc(C(=O)CCl)s1	mcGAS inh 56
O=C(c1cccs1)c1cccs1	none (no result: mcGAS inh)
CCN1C(=Cc2cc(C)[n+](C3CCCCC3)c(C)c2)Sc2ccccc21	NPYLR7 ag 266 (no result: mcGAS inh)
CCN1C(=CC=Cc2sc3ccccc3[n+]2CC)Sc2ccccc21	none (no result: mcGAS inh)

Screening results from PubChem BioAssay.
